# Bioassay records deposited in PubChem BioAssay by several laboratories.
# This is a sample that favours compounds with a hit; in the whole collection about 21% have one here.
# CYP2C19 act: cytochrome P450 2C19 (human) activation; 96,000 tested, under 10 active; recombinant CYP2C19, luciferin-H EGE luminescence; active compounds read high; 0 = fully inhibited enzyme, 1 = untreated enzyme; activation factor at 5 µM; P33261;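 active means activation factor of at least 2 at 5 µM in the primary screen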;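 further: 0 = wells with 2.5 mM tranylcypromine and 1 = vehicle-only wells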
# MRP resist rev: reverses drug resistance mediated by MRP | H69AR cells + 2 uM doxorubicin, CellTiter-Glo, 72 h | differential viability (reversal), % at 10 µM | hit rate 0.04% among 85,000;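 active means viability drop by adding the cancer drug above about 55%, with treated viability meeting a 40% cutoff, limit read from the data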;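 further: viability without doxorubicin minus viability with 2 µM doxorubicin for each compound; larger differential means the compound sensitizes cells more to doxorubicin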
# CYP2C9 activ: activators of human CYP2C9; recombinant CYP2C9, luciferin-H conversion, luminescence; active compounds read high; factor 1 = untreated enzyme, 0 = blocked; activation factor at 5 µM; hit rate 1.4% among 96,000; AID 1024;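 active means activation factor of 2 or more for CYP2C9 at a 5 µM dose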;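 further: 0 = sulfaphenazole-blocked wells and 1 = vehicle-only wells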
# Target sequence (P11712 whole entry, looked up): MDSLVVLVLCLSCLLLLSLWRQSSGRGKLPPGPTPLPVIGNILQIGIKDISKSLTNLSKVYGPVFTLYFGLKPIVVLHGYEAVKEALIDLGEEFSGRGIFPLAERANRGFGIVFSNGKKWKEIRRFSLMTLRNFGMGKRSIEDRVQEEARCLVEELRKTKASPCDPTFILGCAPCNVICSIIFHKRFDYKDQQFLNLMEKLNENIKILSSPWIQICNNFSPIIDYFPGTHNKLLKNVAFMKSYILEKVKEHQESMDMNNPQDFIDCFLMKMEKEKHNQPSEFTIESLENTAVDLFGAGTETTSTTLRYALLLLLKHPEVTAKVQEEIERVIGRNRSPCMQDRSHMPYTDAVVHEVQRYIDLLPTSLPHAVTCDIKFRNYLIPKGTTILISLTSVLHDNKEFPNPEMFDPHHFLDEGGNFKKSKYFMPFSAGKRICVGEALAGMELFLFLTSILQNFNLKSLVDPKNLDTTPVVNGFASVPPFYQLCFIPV
# CYP2C9 inh: inhibitors of human CYP2C9 | inhibition, % at 5 µM | CYP2C9 Supersomes, luciferin-H conversion, luminescence | hit rate 20% among 96,000 | P11712;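 active means blocking of liver enzyme CYP2C9 beyond about 50% at 5 µM, limit read from the data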
# MRP-1 activ: activates MRP-1; H69AR cells + doxorubicin, viability rescue, CellTiter-Glo; viability increase, % at 10 µM; hit rate 0.61% among 140,000; AID 799;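 active means viability gain under doxorubicin at or above a set limit, the compound median plus 3 SD, cut at about 4.7% in these data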;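 further: MRP-1 overexpressing cells given doxorubicin 25 µM after compound pretreatment; 18-22 h compound pretreatment then 72 h with doxorubicin before readout; 0% = doxorubicin-only wells and 100% = vehicle-treated cells without doxorubicin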
# CYP2C19 inhib: human CYP2C19 inhibition; P33261; CYP2C19 Supersomes, luciferin-H EGE luminescence, 30 min; inhibition, % at 5 µM; hit rate 21% among 96,000;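 active means CYP2C19 inhibition above a set limit at 5 µM in the primary screen, cut at about 50% in these data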;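 further: plate controls were negative control wells for no effect and 2.5 mM tranylcypromine positive control for full effect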
# Starred values were filed as active, the others as inactive; / = no result given.
SMILES,CYP2C19 act,MRP resist rev,CYP2C9 activ,CYP2C9 inh,MRP-1 activ,CYP2C19 inhib
CN(C)CCNC(=O)Cn1nc(C(F)F)cc1C1CC1,1,5,1,-1,0,-1
CCNC(=O)CC(=O)Nc1ccccc1C(=O)O,1,-9,1,-2,1,-5
N#CC1=C(SCC(=O)Nc2cccc3cccnc23)NC(=O)C(C#N)C12CCCCC2 (configuration not stated),0.2,-3,0.1,91*,-1,78*
Cc1ccccc1NS(=O)(=O)c1ccc(C)c(C(N)=O)c1,0.1,18,0.9,11,-2,90*
CC1=Nn2c(nnc2-c2ccc(F)cc2)SC1,0.9,11,1,-4,1,6
O=C1c2ccccc2NC(c2ccccn2)N1c1ccc(Cl)cc1 (configuration not stated),0.5,4,0.4,63*,-4,48
Cc1nn(C(C)C(=O)N2CCc3ccccc32)c(C)c1[N+](=O)[O-] (configuration not stated),0.4,/,0.3,68*,-2,55*
COc1ccc(S(=O)(=O)NCCC(=O)NC2CCCCCCC2)cc1,/,5,/,/,-2,/
O=C(Cc1ccccc1)Nc1nnc(-c2cccs2)s1,0.9,5,0.9,12,-1,8
O=C(COC(=O)CCNS(=O)(=O)c1cccc(C(F)(F)F)c1)NC(=O)NC1CCCCC1,0.3,/,0.2,79*,0,69*
CCOc1cccc(-c2csc(C3COc4ccccc4O3)n2)c1 (configuration not stated),/,/,/,/,0,/
CC(=O)C(C)Oc1ccc2c3c(c(=O)oc2c1C)CCCC3 (configuration not stated),0.4,-19,0.5,46,1,58*
O=C(CSc1nnc2sc3ccccc3n12)c1ccco1,0.5,14,1.8,-78,-3,51*
CCOc1ccc(OCc2nnc(SCC(=O)NC3CCS(=O)(=O)C3)n2-c2ccc(Cl)cc2)cc1 (configuration not stated),/,/,/,/,1,/
CCOC(=O)C(C(=O)NCc1ccc(F)cc1)c1ncc(C(F)(F)F)cc1Cl (configuration not stated),0.8,/,1,4,-4,22
CCN1CCN(C(c2cccs2)C(C)NC(=O)c2c(F)cccc2F)CC1 (configuration not stated),0.9,11,1.1,-10,-2,11
Cc1nc2ccccc2n2c(-c3ccccc3)c3c(=O)n(C)c(=O)n(C)c3c12,0.9,4,0.7,29,-4,10
CC(=O)NCCn1c(SCc2ccccc2F)nc2ccccc2c1=O,0,15,0,97*,0,98*
Cc1cc(C)nc(NN2C(=O)/C(=C/c3ccccc3)SC2=S)n1,1,/,0.8,24,9.7*,5
COc1ccc2[nH]c(C)c(CCN(Cc3cccs3)C(=S)Nc3ccc(F)cc3)c2c1,0.5,-8,0.1,87*,-5,45
Cc1ccc2cc(C#N)c(N3CCCN(C(=O)C4CCCO4)CC3)nc2c1 (configuration not stated),0.8,5,0.7,33,0,18
COc1ccc(C(=O)CSc2nnc(CNc3ccc(C)cc3C)o2)cc1,1,13,1.1,-7,-3,-1
O=C(CCCSc1nc2ccccc2s1)Nc1nccs1,0.2,-28,0.1,88*,-1,79*
CN(C(=O)c1ccco1)c1nnc(C23CC4CC(CC(C4)C2)C3)s1,0.9,-10,0.8,18,-4,9
O=C(CC1SC(=O)N(c2ccccc2)C1=O)Nc1ccccc1 (configuration not stated),0.8,4,0.6,36,6.8*,22
SMILES,CYP2C19 act,MRP resist rev,CYP2C9 activ,CYP2C9 inh,MRP-1 activ,CYP2C19 inhib
O=C(NN=C1C2CC3CC(C2)CC1C3)c1cc(Cl)ccc1O,/,/,/,/,-5,/
Cc1ccc(C)c(NC(=O)c2ncn[nH]2)c1,1,-10,0.9,5,-2,0
CCC1SC(CC)C(=O)N(CC(=O)Nc2ccc3c(c2)OCO3)C1=O (configuration not stated),/,/,/,/,1,/
CC(C)CCSc1nc2c(c(=O)[nH]c(=O)n2C)n1CCc1ccccc1,/,13,/,/,-1,/
Cc1ccc2c(CC(=O)OCc3nc(N)nc(Nc4ccccc4C)n3)coc2c1,0.9,14,0.5,46,0,12
O=C1C2C3C=CC(C3=C(c3ccccc3)c3ccccc3)C2C(=O)N1Cc1ccccc1 (configuration not stated),0.5,10,1.1,-14,3,54*
COc1cc(OC)cc(C(=O)N(Cc2nc(-c3cccc(C)c3)no2)C(C)C)c1,0.1,-2,0.1,95*,-1,86*
CCOC(=O)C(C)(C)C(=O)C(C)(C)C(O)c1ccccn1 (configuration not stated),0.5,-1,1,-1,-2,51*
CNC(=O)COC(=O)[C@@H](Nc1ccc(S(=O)(=O)N2CCOCC2)cc1[N+](=O)[O-])C(C)C,/,/,/,/,-2,/
CC1=CC(=O)C=C(C)C1=NOc1ccccc1[N+](=O)[O-],/,/,/,/,-5,/
Cc1ccc(C(=O)Nc2ccccc2N2CCN(C(=O)C(C)C)CC2)cc1C,0.2,/,0.1,89*,-3,76*
CC1CCCN(C(=O)C2CCN(S(=O)(=O)c3cccc4cccnc34)CC2)C1 (configuration not stated),0.5,20,3.3*,-228,0,49
S=C(NCCC(c1ccccc1)c1ccccc1)Nc1ccccc1Cl,0.4,/,0.3,66*,-4,55*
O=C(c1cnn2ccccc12)N(Cc1ccco1)C1CCCC1,0.4,7,0.5,47,-2,60*
Cc1ccc(S(=O)(=O)CCC(=O)OCc2ccc(Cl)cc2)cc1,/,/,/,/,-3,/
Cc1oc(C(=O)O)cc1COc1ccc2c3c(c(=O)oc2c1C)CCCC3,1,-4,1.1,-14,/,-4
CCCCOc1ccc(C(=O)N2CCCCCC2)cc1,1,-5,1.1,-7,-1,4
COc1ccc(NC(=S)N(CCc2c(C)[nH]c3ccc(C)cc23)Cc2cccs2)cc1,/,/,/,/,-1,/
Cc1ccc(S(=O)(=O)Nc2ccc3c(c2)CCC3)cc1C,/,/,/,/,-1,/
CC(=O)CSc1nc2ccc(Nc3nc(N4CCOCC4)nc(N4CCOCC4)n3)cc2s1,0.3,3,0.5,55*,-5,75*
Clc1ccc(SCc2nc3ccccc3[nH]2)cc1,0,/,0.5,54*,-1,100*
C=CCn1c(SCC(=O)NC(=O)NCc2ccco2)nc2sc(C)c(C)c2c1=O,0.8,-10,0.7,27,-1,19
O=C(CCCn1c(=S)[nH]c2cc3c(cc2c1=O)OCO3)N1CCc2ccccc2C1,0.6,-5,0.4,57*,-5,38
COc1ccc(C(=O)NNC(=O)CSc2nnc(COc3ccccc3)n2C)cc1,0.9,/,0.8,22,0,6
COc1ccc(-c2nc(N)ncc2-c2csc(C)n2)c(O)c1,0.1,10,1,3,-1,87*
SMILES,CYP2C19 act,MRP resist rev,CYP2C9 activ,CYP2C9 inh,MRP-1 activ,CYP2C19 inhib
COC(=O)CSC(C(=O)Nc1ccc(C)c(C)c1)c1ccccc1 (configuration not stated),0.1,/,0.4,60*,-3,92*
CCOC(=O)C1=C(CP(=O)(c2ccccc2)c2ccccc2)NC(=O)NC1c1ccc(OC)cc1 (configuration not stated),/,/,/,/,0,/
Cc1sc2nc(-c3cccnc3)nc(Cl)c2c1-c1ccccc1,/,/,/,/,-2,/
CCOC(=O)c1c(NC(=O)C2CCN(S(=O)(=O)c3cccs3)CC2)sc(C)c1C,0.6,-7,0.7,35,-1,39
CC(=O)Nc1ccc2oc(-c3ccccc3Br)nc2c1,0.7,11,0.3,73*,3,27
O=C(Nc1ccnc(-c2cccnc2)n1)c1ccc(Cl)c(Cl)c1,0.8,/,0.6,41,-3,25
